In the library only some 10% were active in any assay of this set; here they are far more common.
ALOX12 inhib: blocks human 12-lipoxygenase activity; P18054; purified 12-hLO, xylenol orange hydroperoxide absorbance; Potency, µM (highest dose often 57.1 µM), for inactives: at the highest dose activity change, negative = inhibition, most hits filed as inhibitors; actives 0.12% (n = 150,000); AID 1452; further: potency means the concentration at half of the fitted maximal effect; nearly all actives have a fitted effect of over 55% in size
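Purified human 12hLO (150 nM), preincubated 15 min with compound, then 40 uM arachidonic acid for 30 min, room temperature, Hepes pH 7.0 with 0.01% Triton X-100. Hydroperoxide detected by ferrous iron/xylenol orange; 573/405 nm absorbance ratio gives reaction progress.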
PNC inhibitor: perinucleolar compartment assembly inhibition | PC3M PTB-GFP, PNC prevalence imaging, 16 h; hits give low values | activity change (PNC), negative = inhibition, % at 10 µM | actives 3.1% (n = 140,000);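 active means readout at or below -70, meaning at least 70% loss of cells showing the perinucleolar compartment, a nuclear body marking cancer cells; inconclusive means readout between -30 and a set limit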;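 further: plate controls were DMSO wells for no effect and camptothecin positive control wells for full effect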
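Read-out is percentage of cells bearing a perinucleolar compartment, from automated 20x imaging of fixed, Hoechst-stained PC3M PTB-GFP cells. Cells were seeded 4 h, then exposed 16 h to compound (23 nl of library stock) in duplicate plates.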
HPGD inh: blocks human HPGD enzyme activity. P15428. purified HPGD, NADH fluorescence kinetic, PGE2 substrate. Potency, µM, inactives show top-dose activity change, negative = inhibition, usual class: inhibitors. actives 4.3% (n = 150,000). AID 894; active means well fitted inhibition curve with a large enough effect, not every such curve was filed as active; inconclusive means small, poorly fitted or top-dose-only effect, or another doubt; inactive means no such curve, though single readings can be large or run the other way; further: potency means the concentration at half of the fitted maximal effect
Target sequence (P15428 whole entry, looked up): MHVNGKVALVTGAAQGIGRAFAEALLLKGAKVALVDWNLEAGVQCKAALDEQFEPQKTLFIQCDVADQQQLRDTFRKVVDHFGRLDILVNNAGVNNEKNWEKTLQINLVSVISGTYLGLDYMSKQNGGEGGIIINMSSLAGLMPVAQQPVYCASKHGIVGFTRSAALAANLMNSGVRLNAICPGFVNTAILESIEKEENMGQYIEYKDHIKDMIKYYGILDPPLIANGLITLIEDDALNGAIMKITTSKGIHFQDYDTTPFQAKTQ
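NADH formation kinetics: reaction with 30 uM PGE2 and 1 mM NAD+ (final), 20 nM enzyme, Tris-HCl pH 8 with Tween 20, after 15 min compound preincubation at room temperature. Fluorescence change, last versus first of five reads.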
GLA inh pH 4.5: inhibitors of human alpha-galactosidase A at pH 4.5; 230,000 tested, under 10 active; P06280; purified enzyme, 4-MU-alpha-Gal fluorescence, pH 4.5; activity change, negative = inhibition, % at 105 µM;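 further: 0% = full activity with enzyme and -100% = basal without enzyme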
Target sequence (P06280 whole entry, looked up): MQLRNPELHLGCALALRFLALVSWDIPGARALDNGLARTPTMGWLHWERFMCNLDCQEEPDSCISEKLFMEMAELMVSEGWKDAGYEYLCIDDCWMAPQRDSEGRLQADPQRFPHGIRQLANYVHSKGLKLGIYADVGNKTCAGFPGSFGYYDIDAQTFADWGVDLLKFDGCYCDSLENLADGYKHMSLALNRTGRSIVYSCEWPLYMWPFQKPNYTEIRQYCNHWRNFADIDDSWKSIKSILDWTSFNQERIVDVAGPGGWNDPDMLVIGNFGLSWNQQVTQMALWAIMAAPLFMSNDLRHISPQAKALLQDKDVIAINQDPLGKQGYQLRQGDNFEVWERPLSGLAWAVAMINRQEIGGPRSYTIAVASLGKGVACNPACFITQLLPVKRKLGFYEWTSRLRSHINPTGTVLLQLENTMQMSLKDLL
aGal spleen mod: inhibitors or activators of human alpha-galactosidase in spleen homogenate. P06280. human spleen homogenate, 4MU-alpha-Gal fluorescence, 40 min. Potency, µM (highest dose often 80 µM), without a hit: top-dose activity change, negative = inhibition, most hits filed as inhibitors. actives 0.008% (n = 240,000);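 further: potency means the concentration at half of the fitted maximal effect; 0% = enzyme with vehicle and -100% = no enzyme basal signal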
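Spleen homogenate 1 ug + cpd (titration) + 4-MU-alpha-D-galactopyranoside 1 mM; 37C 40 min; 50 mM citrate/phosphate pH 5.0, 0.01% Tween-20; stop pH 10; fluorescence 365/440; AC50 via Hill.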
ALDH1A1 block: inhibitors of human aldehyde dehydrogenase 1A1. P00352. Purified ALDH1A1, NADH fluorescence, propionaldehyde substrate. Potency, µM (series often up to 75.3 µM), without a hit: at the highest dose activity, negative = inhibition, usual class: inhibitors. actives 7.3% (n = 220,000); active means well fitted inhibition curve with a large enough effect, not every such curve was filed as active; inconclusive means small, poorly fitted or top-dose-only effect, or another doubt; inactive means no such curve, though single readings can be large or run the other way;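 further: potency means the concentration at half of the fitted maximal effect; plate controls were no enzyme wells and a reference inhibitor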
Starred values were filed as active, the others as inactive; ? = inconclusive; / = no result shown; [ ] = dose if it differs, or a comment. Unless noted, the call rests on the fitted dose curve; in most records, active means well fitted curve in the direction sought with a large enough effect; inconclusive means small, poorly fitted or top-dose-only effect, or another doubt; inactive means no such curve, though single readings can be large; an effect the other way counts as inactive or inconclusive. Unless noted, on the % scale 0 is the no-effect control and ±100 the full control effect.

SMILES	ALOX12 inhib	PNC inhibitor	HPGD inh	GLA inh pH 4.5	aGal spleen mod	ALDH1A1 block
O=C(CSc1nc2c(c(=O)n1-c1ccc(Br)cc1)SCC2)NCc1ccco1	-6%	29	-13%	11	-9%	3%
O=C(COc1ccc(-c2ccccc2)cc1)N1CCN(S(=O)(=O)Cc2ccccc2)CC1	0%	-21	-10%	-11	?	?
CCn1c(SCC(=O)Nc2sc3c(c2C#N)CCCC3)nnc1-c1ccco1	-2%	0	-5%	-4	-8%	10%
CCc1ccc2c(Cl)c(C(=O)N/N=C/c3c[nH]c4ccccc34)sc2c1	-2%	90	-9%	-3	-4%	13µM*
CCCCN=Cc1c(C)[nH]n(-c2ccccc2)c1=S	/	/	/	6	-4%	28µM*
COC(=O)c1ccc(CSc2ncnc3c2nnn3-c2ccc(F)cc2)o1	-6%	-26	7.1µM*	-19	-12%	-13%
O=c1/c(=C/c2ccc(O)cc2)sc2nc3cc(Br)cnc3n12	/	/	/	7	-11%	20µM*
CC1CCCC/C1=N\NS(=O)(=O)c1ccc(Br)cc1 (stereo not drawn)	-13%	25	1%	2	-5%	4.5µM*
CCOc1ccc(C(Nc2cccnc2)c2cc(Cl)c3cccnc3c2O)cc1 (stereo not drawn)	/	/	/	2	-8%	1.3µM*
O=C(c1ccco1)N1CCC2(CCN(Cc3nccs3)CC2)CC1	3%	/	-3%	/	1%	-7%
Cc1ccc2cc(CN(CCN(C)C)C(=S)Nc3ccccc3)c(=O)[nH]c2c1C	/	/	/	4	2%	2%
Cc1ccc2c(c1)c1ccc3c(c1n2C)C(=O)C=CC3=O	/	/	/	-6	-1%	/
O=[N+]([O-])c1ccc(N2CCCCC2)cc1SCCO	/	/	/	-2[21.1 µM]	-2%	?
O=c1ncccn1[C@@H]1O[C@H](CO)C(O)[C@@H]1O (stereo partly drawn)	4%[0.00818 µM]	/	-26%	-3	14%	-8%
COc1ccc(-c2csc(N(Cc3ccco3)C(=O)c3cccs3)n2)cc1	/	/	/	3	-4%	/
COc1cccc(-n2c(Cn3nc(C(F)(F)F)cc3C)n[nH]c2=S)c1	-4%	-3	-16%	5	-2%	4%
O=C1CC(c2ccco2)CC(O)=C1C=NCCN1CCN(C2CC(=O)N(c3ccccc3)C2=O)CC1 (stereo not drawn)	3%	-100*	-11%	1	0%	?
c1cncc(CNc2ccnc(-c3cccnc3)n2)c1	/	/	/	/	12%	-112%
CC(C)(C)OC(=O)NCCCC1=CC2=CC(=O)C(C)(OC(=O)c3cnc4ccccc4n3)C(=O)C2=CO1 (stereo not drawn)	-5%	/	-11%	-8	1%	0%
CSCC[C@H](NC(=O)[C@@H]1CCCN1C(=O)CNC(=O)[C@H](CCCCN)NC(=O)[C@H](Cc1cnc[nH]1)NC(=O)[C@H](CO)NC(=O)[C@H](CC(C)C)NC(=O)[C@H](CCCNC(=N)N)NC(=O)[C@@H]1CCCN1C(=O)[C@H](CCCNC(=N)N)NC(=O)[C@H](CCC(N)=O)NC(=O)[C@H](CCCNC(=N)N)NC(=O)[C@H](CCCNC(=N)N)NC(=O)[C@H](Cc1ccccc1)NC(=O)[C@@H](N)CCCCN)C(=O)N1CCC[C@H]1C(=O)N[C@@H](Cc1ccccc1)C(=O)O	/	/	/	/	-5%	/
CC1Cc2ccccc2N1C(=O)CSc1nc2cc3c(cc2cc1C#N)OCO3 (stereo not drawn)	-7%	-4	-21%	3	1%	?
COc1cc(-c2nnc(-c3ccccc3)o2)cc(OC)c1OC	-3%	14	?	1	0%	?
O=C1c2ccccc2NC(c2cccc(O)c2)N1NS(=O)(=O)c1ccccc1 (stereo not drawn)	/	/	/	-15[21.1 µM]	5%	?
CNC(=O)C1(CC(C)C)C=CCN1C(=O)c1ccccc1 (stereo not drawn)	-3%	/	-10%	4	7%	-1%
Cc1cc(C2=NNC(=NC3CC3)SC2)c(C)n1-c1ccccc1F	-5%	-27	?	0	-1%	8.9µM*
SMILES	ALOX12 inhib	PNC inhibitor	HPGD inh	GLA inh pH 4.5	aGal spleen mod	ALDH1A1 block
COCCOC(=O)c1c(NC(=O)CN2CCc3ccccc32)sc(C(N)=O)c1C	/	/	/	-6	1%	14µM*
Cc1ccc(CCNC(=O)C23CN(Cc4ccccc4)CC2C(c2ccc([N+](=O)[O-])cc2)=NO3)cc1 (stereo not drawn)	-2%	?	-14%	-5	0%	14µM*
O=C(NC1CCCCC1)C(c1ccncc1)N(Cc1ccccc1)C(=O)c1ccc(-c2ccccc2)[nH]1 (stereo not drawn)	4%	100	-17%	-13	10%	22µM*
O=C(Nc1ccccc1)N1CCCc2ccccc21	4%	-100*	-28%	5	3%	5%
CC1CC=CC2C1C(=O)N(Cc1ccccc1)C2c1ccc(C(F)(F)F)cc1 (stereo not drawn)	/	/	/	/	0%	/
CN1CCN(C(=S)NC(=O)c2ccc(S(=O)(=O)N3CCOCC3)cc2)CC1	/	/	/	0	2%	9.5µM*
COC(=O)CCCC1=CC2=CC(=O)C(C)(OC(=O)c3cccs3)C(=O)C2=CN1C(CO)CO (stereo not drawn)	2%[11.4 µM]	/	2%	10	3%[17.5 µM]	-1%[13.5 µM]
CCC1=C2CC[C@H]3C(=O)N(CC(=O)OC)C(=O)[C@H]3[C@H]2[C@@]2(C)C(=NCCc3c[nH]c4ccccc34)OC(=O)N2C1=O	-2%	/	-2%	0	-1%	-4%
CCOC(=O)Cn1cc(/C=N/N2C(=O)C3C4C=CC(C4)C3C2=O)c2ccccc21 (stereo not drawn)	/	/	/	4	-7%	?
CCCCC(c1nnnn1C1CCCC1)N1CCN(C(=O)c2ccco2)CC1 (stereo not drawn)	-4%	?	-6%	-1	8%	11µM*
CCC(=O)Nn1cnc2c(c1=O)C1(CCCCC1)Cc1ccccc1-2	-4%	-106*	-1%	3	12%	?
CS(=O)(=O)N1CCN(CC2CC3C=CC2C3)CC1 (stereo not drawn)	-1%	-89*	1%	-4	-8%	-4%
c1coc(-c2nnc3sc(C4CCCCC4)nn23)c1	-9%	-3	25µM*	0	?	13µM*
Cc1c(N=C2NC(=O)/C(=C/c3cccc([N+](=O)[O-])c3)S2)c(=O)n(-c2ccccc2)n1C	-3%	11	2.5µM*	-2	2%	6%
CCOCCOC(=O)c1[nH]c2c(c1C)C(=O)CC(c1ccc(N(C)C)cc1)C2 (stereo not drawn)	-4%	-25	-12%	-2	?	13µM*
CCOC(=O)C1CCN(Cc2cc(C(C)C)c(O)c(C(C)C)c2)CC1	/	/	/	0	-4%	4%
O=C(NC(=S)Nc1ccccc1N1CCCC1)c1ccc(F)cc1	/	/	/	3	-1%	7.5µM*
CN(Cc1ccncc1)C1CC(=O)N(c2ccc(F)cc2)C1=O (stereo not drawn)	/	/	/	5	0%	18µM*

Source: PubChem BioAssay (National Center for Advancing Translational Sciences (NCATS))
